Compound activity from PubChem BioAssay.
An excerpt weighted towards active compounds, which were near 3.8% of everything screened.
A549 tox-1: kills or reduces viability of A549 cells in Nrf2 counter-screen | hit rate 0.16% among 390,000 | Potency, µM (series often up to 46 µM), for the others: at the top dose activity change, negative = cytotoxicity, usual class: inhibitors | A549 ARE-Fluc cells, CellTiter-Fluor viability, 18-24 h | AID 504648; further: on the % scale 0 is the no-effect control and ±100 the full control effect
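A549 ARE-Fluc cells in 5% FBS OPTI-MEM, 5000 cells/well, rested 2 h then exposed to compounds in concentration-response for 18-24 h at 37 °C. Viability by CellTiter-Fluor fluorescence (Ex 405/Em 525) after 30 min; luciferase luminescence (BugLite, 15 min, RT) read afterwards.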
ELG1 repair inh: blocks ELG1-dependent DNA repair in HEK293T cells. HEK293T ELG1-luciferase reporter, luminescence, 16 h; DNA damage induced by 5-fluorouridine. Potency, µM (titrated, usually from 46.1 µM), without a hit: top-dose activity change, negative = inhibition, usual class: inhibitors. hit rate 2.3% among 330,000. AID 504467; further: on the % scale 0 is the no-effect control and ±100 the full control effect; nearly all actives have a fitted effect of over 55% in size
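HEK293T cells expressing luciferase-tagged ELG1 (2,000/well) received 5-Fluorouridine plus compound or DMSO for 16 hr at 37 °C. Luciferase was read by ONE-Glo luminescence after 30 min at room temperature.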
Nrf2 block: blocks Nrf2 signaling; A549 ARE-Fluc reporter, luciferase luminescence, 18-24 h; Potency, µM (highest dose often 46 µM), for the others: top-dose activity change, negative = inhibition, most hits filed as inhibitors; hit rate 2.1% among 360,000; further: on the % scale 0 is the no-effect control and ±100 the full control effect; nearly all actives have a fitted effect of over 60% in size
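Nrf2 activity is the BugLite luminescence, read 15 min after reagent at room temperature, following CellTiter-Fluor cytotoxicity readout (30 min, 37C). Compound titrations were applied for 18-24 h to 5000 A549 ARE_Fluc cells/well in 5% FBS OPTI-MEM.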
Nrf2 ARE act: activates Nrf2 signaling; AREc32 ARE-luciferase reporter (MCF7-derived line), luminescence, 24 h; Potency, µM (titrated, usually from 46.1 µM), for inactives: top-dose activation, usual class: activators; hit rate 0.31% among 410,000; AID 624171; further: % of control where 0% means no effect; nearly all actives have a fitted effect of over 65% in size
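Luciferase luminescence (Steady-Glo, 30 min at room temperature) served as the read-out of ARE activation in AREc32 cells treated with compounds for 24 hr at 37 deg C.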
IDH1 R132H inh: blocks human mutant IDH1 R132H enzyme; hit rate 0.093% among 390,000; O75874; Potency, µM (top dose mostly 76.6 µM), inactives show top-dose activity change, negative = inhibition, most hits filed as inhibitors; IDH1-R132H enzyme, NADPH consumption, diaphorase/resazurin fluorescence; further: on the % scale 0 is the no-effect control and ±100 the full control effect; nearly all actives have a fitted effect of over 65% in size
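IDH1-R132H (0.5 ug/mL) preincubated 30 min with compound, then NADPH (0.016 mM) and alpha-KG (2 mM) added; 80 min at RT, pH 7.5. Remaining NADPH coupled via diaphorase/resazurin to fluorescence (540/590 nm); concentration-response curves normalized to no-enzyme control.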
FLuc counter 3: firefly luciferase inhibition, Nrf2 hit validation | Potency, µM (titrated, usually from 57.5 µM), for inactives: at the highest dose activity change, negative = inhibition, most hits filed as inhibitors | purified firefly luciferase, luminescence inhibition | AID 720522 | shares compounds with Nrf2 block | hit rate 4% among 1,400; further: on the % scale 0 is the no-effect control and ±100 the full control effect; nearly all actives have a fitted effect of over 65% in size
Target sequence (P08659 whole entry, looked up): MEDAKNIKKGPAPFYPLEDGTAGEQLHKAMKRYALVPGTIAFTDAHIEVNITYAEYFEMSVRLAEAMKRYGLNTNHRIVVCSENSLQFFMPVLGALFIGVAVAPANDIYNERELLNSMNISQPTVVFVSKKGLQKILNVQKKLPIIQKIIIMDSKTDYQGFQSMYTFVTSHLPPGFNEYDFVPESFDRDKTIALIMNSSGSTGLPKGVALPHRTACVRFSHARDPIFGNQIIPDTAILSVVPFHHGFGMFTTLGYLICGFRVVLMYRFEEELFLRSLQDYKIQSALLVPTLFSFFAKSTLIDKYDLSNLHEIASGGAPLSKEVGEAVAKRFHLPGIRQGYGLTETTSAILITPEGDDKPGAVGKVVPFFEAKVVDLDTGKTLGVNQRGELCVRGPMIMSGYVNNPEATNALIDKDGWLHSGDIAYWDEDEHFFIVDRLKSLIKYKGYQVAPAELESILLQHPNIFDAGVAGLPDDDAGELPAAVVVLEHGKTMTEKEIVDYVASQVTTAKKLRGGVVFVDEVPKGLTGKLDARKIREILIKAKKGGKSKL
A549 tox-2: counter-screen for Nrf2 inhibitors: cytotoxicity in A549 ARE cells | shares compounds with Nrf2 block | AID 720523 | hit rate 2% among 1,400 | A549 ARE-Fluc cells, cytotoxicity counterscreen | Potency, µM (doses to about 46.1 µM), for inactives: at the top dose activity change, negative = cytotoxicity, usual class: inhibitors;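 further: cells exposed to compounds for 18 to 24 hours; on the % scale 0 is the no-effect control and ±100 the full control effect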
Nrf2 ARE inh: reduces Nrf2 ARE reporter signal in A549 cells | shares compounds with Nrf2 block | A549 ARE-firefly luciferase reporter, luminescence | Potency, µM (series often up to 46.1 µM), without a hit: at the highest dose activity change, negative = inhibition, hits mostly inhibitors | hit rate 74% among 1,400 | AID 720524; further: on the % scale 0 is the no-effect control and ±100 the full control effect; nearly all actives have a fitted effect of over 65% in size
* = called active by the depositor; u = inconclusive; x = no result shown; [ ] = another dose, or the depositor's remark. The call rests on the fitted dose curve; in most records, active means well fitted curve in the direction sought with a large enough effect; inconclusive means small, poorly fitted or top-dose-only effect, or another doubt; inactive means no such curve, though single readings can be large; an effect the other way counts as inactive or inconclusive. Potency means the concentration at half of the fitted maximal effect.

SMILES	A549 tox-1	ELG1 repair inh	Nrf2 block	Nrf2 ARE act	IDH1 R132H inh	FLuc counter 3	A549 tox-2	Nrf2 ARE inh
COc1ccc(C2(C)NC(=O)N(CC(=O)NC3CC3)C2=O)cc1 (stereo not drawn)	0.9%	17.2%	-0.2%	-0.9%	-3.4%	x	x	x
Cc1nc2ccc(NS(=O)(=O)c3ccc4c(c3)OCCO4)cc2s1	-25.2%	u	2.91µM*	3.4%	1.6%	-1.6%	-1.2%	6.51µM*
CCn1c(=O)n(CC)c2cc(N3CCCC3)c(NC(=O)c3cccc(Cl)c3)cc21	-16.6%	u	-26.9%	-0.4%	-8.1%	x	x	x
Cc1ccc(NS(=O)(=O)c2ccc(C(=O)NC3CCN(Cc4ccccc4)CC3)cc2)cc1	u	u	5.8µM*	4.6%	1.1%	2.1%	-23.8%	7.31µM*
CCOC(=O)N1CCC(Nc2cc(C)nc3c(-c4ccccc4OC)c(C)nn23)CC1	23.7%	u	9.2µM*	3.1%	-1.6%	-1.0%	-25.3%	11.6µM*
CC1=NNC(=O)C1C(c1ccccc1)C1C(=O)NN=C1C (stereo not drawn)	x	0.7%	x	x	x	x	x	x
CCNc1nc(CN2CCOCC2)nc2sc3c(c12)CCC3	-1.6%	4.2%	x	4.2%	4.8%	x	x	x
CCOC(=O)Cn1c(=O)n(C2CCCCC2)c2nc(-c3ccc(C(C)C)cc3)nc(C(N)=O)c21	4.7%	x	x	-1.2%	-5.4%	x	x	x
COc1ccc2[nH]c(=O)c(CN(Cc3cccs3)C(=S)Nc3cccc(C)c3)cc2c1	0.2%	5.8µM*	2.06µM*	-0.1%[9.22 µM]	2.2%	-0.3%	-10.0%	u
COc1ccc(NS(=O)(=O)c2cccc(NC(=O)c3ccc(S(=O)(=O)N4CCCCCC4)cc3)c2)cc1	u	u	5.8µM*	0.2%	-1.3%	-2.5%	-14.5%	5.8µM*
O=C(Cc1ccc(S(=O)(=O)N2CCOCC2)s1)Nc1ccc(N2CCOCC2)cc1	-1.6%	u	-3.1%	2.1%	-0.4%	x	x	x
COc1cccc(C2C=C(c3ccccc3)Nc3c(C(=O)Nc4ccccc4)cnn32)c1OC (stereo not drawn)	-11.3%	x	2.31µM*	4.3%	-11.2%	2.0%	-13.4%	u
Cc1ccc(S(=O)(=O)N2CCC(C(=O)Nc3ccc(C)c(Cl)c3)CC2)cc1	-14.0%	x	u	7.8%	-3.2%	-2.3%	-16.5%	7.31µM*
Fc1ccc(NC(=S)N2CCCN(c3ccc(C(F)(F)F)cn3)CC2)c(F)c1	-7.1%	u	2.91µM*	3.1%	13.3%	1.9%	-7.0%	5.8µM*
c1csc(CNc2ncnc3sccc23)c1	-17.3%	x	5.8µM*	12.8%	2.6%	0.7%	1.1%	7.31µM*
CC(=O)c1cccc(NC(=O)Cn2nc(C(F)(F)F)c3c2CCC3)c1	-5.6%	x	2.8%	-0.5%	9.1%	x	x	x
CCc1cc(C(=O)NC2CCCc3c2cnn3-c2cccc(C)c2C)n(C)n1 (stereo not drawn)	u	u	0.184µM*	1.3%	-5.4%	0.9%	-3.4%	0.082µM*
N=c1c(C(=O)NCC2CCCO2)cc2c(=O)n3ccccc3nc2n1CCCO (stereo not drawn)	u	x	8.2%	-0.7%	-16.0%	x	x	x
COc1cc(C2c3c(-c4cc(C)ccc4O)n[nH]c3C(=O)N2Cc2cccnc2)cc(OC)c1OC (stereo not drawn)	0.0%	x	19.9%	0.0%	9.0%	x	x	x
CCOC(=O)c1c(-c2ccc(C)o2)csc1NC(=O)CSc1nnc(C)s1	-18.8%	u	u	3.3%	9.2%	x	x	x
CC(=O)N1N=C(c2c(-c3ccccc3)c3cc(Br)ccc3[nH]c2=O)CC1c1ccco1 (stereo not drawn)	0.8%	u	6.7%	3.9%	-0.9%	x	x	x
N=c1ccn(Cc2ccc(F)cc2)cc1	-12.7%	u	2.31µM*	-0.5%	2.7%	u	20.6µM*	23.1µM*
C/C(=N/Nc1cc(-c2ccccc2)nc(-c2ccccc2)n1)c1ccc(O)cc1	-16.6%	0.6%	-25.6%	-1.1%	2.8%	x	x	x
COc1ccc(-c2nc(CSCC(=O)N3CCN(c4cc(Cl)ccc4C)CC3)c(C)o2)cc1	-16.8%	x	7.31µM*	-2.9%	0.4%	u	u	11.6µM*
COc1ccc(CN(C)C(=O)c2cccc(NC(=O)CC3SC(N4CCCCC4)=NC3=O)c2)c(OC)c1 (stereo not drawn)	-25.5%	x	8.2µM*	-1.3%	-4.4%	-19.4%	-16.0%	6.51µM*
SMILES	A549 tox-1	ELG1 repair inh	Nrf2 block	Nrf2 ARE act	IDH1 R132H inh	FLuc counter 3	A549 tox-2	Nrf2 ARE inh
COC(=O)C1=C(C)NC(=O)NC1c1ccc(OC)c(OC)c1 (stereo not drawn)	x	x	x	-0.9%	4.2%	x	x	x
COCCN1Cc2cccc(C(=O)Nc3ccc(C)cc3C)c2C1=O	-0.2%	x	u	-0.2%	11.8%	x	x	x
COc1cc(C2CC(=O)c3c([nH]c(C(=O)OCc4ccc(C)cc4)c3C)C2)cc(OC)c1OC (stereo not drawn)	-9.2%	x	2.31µM*	4.0%	0.4%	-0.1%	-2.9%	4.61µM*
O=c1c2c(nc3c(-c4ccc(Cl)cc4)c[nH]n13)CCCC2	-11.9%	10.3µM*	7.94µM*	-1.1%	6.9%	-15.9%	-16.2%	6.51µM*
CCOc1ccc(S(=O)(=O)N(C)c2ccc(OCC(=O)NC3=NCCS3)cc2)cc1	-6.0%	-3.7%	u	-0.4%	5.3%	x	x	x
CC(C)CNC(=O)COC(=O)c1c2c(nc3ccccc13)/C(=C/c1cccs1)CC2	4.0%	u	u	5.5%	5.5%	x	x	x
CCc1ccc2ncc3c(-c4ccc(F)cc4)nn(CC(=O)NC4CCCCC4)c3c2c1	0.0%	x	1.64µM*	-0.7%	-13.7%	-0.3%	-2.3%	u
O=C(Oc1ccccc1N1C(=O)C2CCCCC2C1=O)c1ccc(Cl)cc1 (stereo not drawn)	-3.5%	13.4%	4.61µM*	-0.6%	3.8%	-1.2%	-0.7%	6.51µM*
COc1cccc(/C=N/NC(=O)c2c(-c3ccccc3)noc2C)c1OC	3.0%	x	-2.4%	-0.7%	1.3%	x	x	x
CCn1c(COc2cccc(C)c2C)nnc1SCC(=O)N1CCN(c2ccc(OC)cc2)CC1	-6.4%	10.3µM*	9.2µM*	-0.4%	3.6%	-0.8%	-15.3%	8.2µM*
